# Measured values taken from PubChem BioAssay AID2284127 (EPA ToxCast).
# The source made the active and inactive calls. How the source made its calls: active means hit-call score of the fitted dose curve at least 0.9, where 1 is the maximum; inactive means score below 0.9.
# Molecular target: human Receptor-type tyrosine-protein phosphatase F (PTPRF/LAR), PTPRF (gene 5792) (UniProt P10586)
# Test: ERF_TW_ENZ_hPTPRF: Eurofins (ERF) Enzymatic LeadHunter Assay for human Receptor-type tyrosine-protein phosphatase F (PTPRF/LAR)
# Procedure: ERF_TW_ENZ_hPTPRF is a biochemical, single-readout assay that uses extracted gene-proteins in a cell-free assay. Measurements were taken 1 hour after chemical dosing in a 96-well plate. See LAR Human Phosphatase Enzymatic Assay, Panlabs.ERF_TW_ENZ_hPTPRF is an assay component calculated from the ERF_TW_ENZ_hPTPRF assay. It is designed to measure enzyme activity using a type of enzyme reporter as detected by fluorescence intensity with spectrophotometry technology.Data from the assay component ERF_TW_ENZ_hPTPRF was analyzed at the assay endpoint, ERF_TW_ENZ_hPTPRF, in the positive analysis fitting direction relative to DMSO as the negative control and baseline of activity. Using a type of enzyme reporter, loss-of-signal activity can be used to understand changes in enzymatic activity as they relate to gene PTPRF. To generalize the intended target to other relatable targets, this assay endpoint is annotated to the phosphatase intended target family, where the subfamily is receptorasA tyrosine phosphatase.
# Human recombinant protein phosphatase LAR expressed in E. coli is used. Test compound and/or vehicle is preincubated with 0.48 ng/ml enzymedouble dagger for 15 minutes at 37C in modified HEPES buffer pH 7.2. The reaction is initiated by addition of 10 uM DiFMUP for 60 minutes. Determination of the amount of DiFMU formed is read spectrofluorimetrically at 358 nm/450 nm. […]
# human Receptor-type tyrosine-protein phosphatase F (PTPRF/LAR), PTPRF (gene 5792), sequence (P10586 whole entry, looked up): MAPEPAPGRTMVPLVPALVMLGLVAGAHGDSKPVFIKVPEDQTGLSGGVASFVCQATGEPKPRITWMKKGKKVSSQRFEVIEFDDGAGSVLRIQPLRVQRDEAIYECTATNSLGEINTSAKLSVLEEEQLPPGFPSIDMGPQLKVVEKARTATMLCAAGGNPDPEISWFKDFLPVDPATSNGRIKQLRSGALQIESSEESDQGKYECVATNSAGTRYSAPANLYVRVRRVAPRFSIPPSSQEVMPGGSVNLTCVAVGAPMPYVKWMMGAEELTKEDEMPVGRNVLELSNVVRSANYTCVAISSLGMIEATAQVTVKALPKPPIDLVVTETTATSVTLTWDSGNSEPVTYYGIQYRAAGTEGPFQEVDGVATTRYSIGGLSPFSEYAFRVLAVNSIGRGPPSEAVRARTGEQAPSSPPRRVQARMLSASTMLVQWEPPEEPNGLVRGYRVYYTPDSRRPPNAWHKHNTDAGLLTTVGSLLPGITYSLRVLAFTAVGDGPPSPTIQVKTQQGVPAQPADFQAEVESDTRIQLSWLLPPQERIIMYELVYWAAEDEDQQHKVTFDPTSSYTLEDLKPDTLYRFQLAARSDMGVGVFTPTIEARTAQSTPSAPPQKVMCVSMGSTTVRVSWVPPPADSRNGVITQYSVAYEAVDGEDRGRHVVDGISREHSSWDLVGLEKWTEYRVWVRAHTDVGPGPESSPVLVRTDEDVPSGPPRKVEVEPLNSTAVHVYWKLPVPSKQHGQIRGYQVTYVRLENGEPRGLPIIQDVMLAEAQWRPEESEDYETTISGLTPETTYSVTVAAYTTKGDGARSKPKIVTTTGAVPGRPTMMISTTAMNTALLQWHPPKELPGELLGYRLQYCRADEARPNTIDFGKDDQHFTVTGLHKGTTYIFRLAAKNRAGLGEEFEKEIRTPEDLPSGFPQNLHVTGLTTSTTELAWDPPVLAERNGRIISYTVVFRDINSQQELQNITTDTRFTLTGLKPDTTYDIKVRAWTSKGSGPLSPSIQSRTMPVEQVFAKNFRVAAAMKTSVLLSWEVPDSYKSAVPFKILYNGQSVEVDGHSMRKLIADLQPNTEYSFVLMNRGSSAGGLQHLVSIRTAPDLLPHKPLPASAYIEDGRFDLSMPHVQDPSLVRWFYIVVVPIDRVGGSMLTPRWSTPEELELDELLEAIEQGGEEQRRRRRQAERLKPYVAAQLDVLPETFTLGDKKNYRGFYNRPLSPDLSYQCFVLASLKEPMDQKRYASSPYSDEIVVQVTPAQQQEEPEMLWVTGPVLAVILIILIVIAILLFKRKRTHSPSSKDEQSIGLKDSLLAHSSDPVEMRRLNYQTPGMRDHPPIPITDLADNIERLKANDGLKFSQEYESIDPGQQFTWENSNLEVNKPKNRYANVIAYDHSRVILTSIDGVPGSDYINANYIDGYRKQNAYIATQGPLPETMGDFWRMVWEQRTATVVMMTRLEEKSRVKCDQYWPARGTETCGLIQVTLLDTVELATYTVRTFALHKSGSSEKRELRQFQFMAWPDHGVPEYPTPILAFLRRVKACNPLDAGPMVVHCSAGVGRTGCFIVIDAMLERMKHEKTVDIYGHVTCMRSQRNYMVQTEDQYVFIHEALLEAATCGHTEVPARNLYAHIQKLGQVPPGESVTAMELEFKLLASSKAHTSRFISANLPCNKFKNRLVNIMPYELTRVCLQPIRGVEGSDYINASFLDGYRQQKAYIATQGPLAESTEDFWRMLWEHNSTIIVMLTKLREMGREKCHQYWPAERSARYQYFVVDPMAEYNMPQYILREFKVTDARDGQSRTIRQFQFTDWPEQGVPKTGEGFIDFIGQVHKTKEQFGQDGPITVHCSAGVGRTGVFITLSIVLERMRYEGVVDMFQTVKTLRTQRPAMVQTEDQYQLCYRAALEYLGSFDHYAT
row,SMILES,AC50
1,O=C(/C=C/c1ccc(O)cc1)CC(=O)/C=C/c1ccc(O)cc1,5 µM (active)
